From PubChem BioAssay (NCATS) come the findings set out here.

Molecules are shown by their SMILES. Where “and” joins values, the source holds several entries; their conditions need not be identical. Equal entries are not always repeated. Records with an inconclusive call do not appear. Calls of active or inactive are those of the source. Unless noted, the call rests on the fitted dose curve; in most records, active means well fitted curve in the direction sought with a large enough effect; inconclusive means small, poorly fitted or top-dose-only effect, or another doubt; inactive means no such curve, though single readings can be large; an effect the other way counts as inactive or inconclusive.

In experiment [1] the target is Alpha-galactosidase A (Homo sapiens) (UniProt P06280). Put plainly: Counterscreen for Glucocerebrosidase Inhibitors: qHTS Assay for Human alpha-Galactosidase at pH 4.5 (AID 992). Further: 0% is about no effect. The method, boiled down: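 Steps: enzyme (2 nM final), then compound across 0.7 nM to 77 uM, then 80 uM fluorogenic galactopyranoside substrate; incubate 20 min at room temperature; quench at pH 10; measure fluorescence at 365/440 nm.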

Experiment [2] deals with alpha-glucosidase (Oryza sativa, rice) (UniProt Q653V4). The experiment is described as follows: Counterscreen for Glucocerebrosidase Inhibitors: qHTS Assay for Rice alpha-Glucosidase at pH 5.0 (AID 997).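 Further: 0% = full activity with enzyme and -100% = basal without enzyme.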 The method, boiled down:
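Endpoint fluorogenic assay at pH 5.0: compounds (0.7 nM to 77 uM) titrated against 4 nM rice enzyme and 400 uM 4-MU-alpha-glucoside for 20 min at room temperature; NaOH/glycine stop, read ex 365/em 440 nm, Hill-fitted AC50.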
On the technique in general: A counterscreen serves to expose hits that act by an unwanted route or on another target.

Experiment [3] is described as follows: Validation of Assay for Modulators of Lamin A Splicing (AID 1459; active means well fitted curve in the direction sought with a large enough effect in the signal ratio; the % refers to the signal ratio;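 further: cells exposed to compound for two days before reading; 0% is about no effect; ratio rise marks activators and ratio drop marks inhibitors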). The method, boiled down:
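Splicing correction is reported by an EGFP-containing lamin A minigene in stably transfected S3 HeLa cells, while DsRed2 controls for viability and nonspecific signal. Cells are exposed to compounds for 48 hrs before the GFP over RFP ratio is taken.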

The target in experiment [4] is DNA repair nuclease/redox regulator APEX1 (Homo sapiens) (UniProt P27695). Put plainly: qHTS Validation Assay for Inhibitors of the Human Apurinic/apyrimidinic Endonuclease 1 (APE1) (AID 1705;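 further: TAMRA fluorescence gain over two minutes as APE1 cuts a quenched THF abasic duplex; on the % scale 0 is the no-effect control and ±100 the full control effect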). An outline of the steps:
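Endonuclease activity of human APE1 is followed as dequenching when the enzyme incises a tetrahydrofuran abasic site in a short duplex labelled 5'-TAMRA/3'-BHQ-2 (50 nM final), after 15 min enzyme–compound preincubation at room temperature.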
In general terms: qHTS replaces the single test concentration by a dilution series.

The nature of experiment [5]: Counterscreen for APE1 Inhibitors: Fluorescent Dye Displacement Validation Assay (AID 1707).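 Further: plate controls were ThO with dsDNA and no compound for no effect and ThO without dsDNA for full effect.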 An outline of the steps:
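Reaction mixture of 250 nM Thiazole Orange and 50 nM double-stranded abasic-site DNA was dispensed, compounds were pin-transferred, and fluorescence was read at endpoint (480 nm ex, 540 nm em). Reduced fluorescence indicated dye displacement by DNA binding.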

The target in experiment [6] is Endonuclease 4 (Escherichia coli (strain K12)) (UniProt P0A6C1). The experiment is described as follows: Counterscreen for APE1 Inhibitors: qHTS Validation Assay for Inhibitors of Endonuclease IV (AID 1708). Further: on the % scale 0 is the no-effect control and ±100 the full control effect. The method, boiled down: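 The reaction buffer contained 50 mM Tris-HCl pH 7.5, 50 mM NaCl, 2 mM MgCl2, 1 mM DTT and 0.01% Tween-20. Incision of a 50 nM fluorophore/quencher THF substrate by 2 nM enzyme was measured kinetically.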

Experiment [7] can be described thus: Cell Viability - LYMP2-026 (AID 989).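 Further: cells exposed to compound for 24 h at 37 °C; on the % scale 0 is the no-effect control and ±100 the full control effect; nearly all actives have a fitted effect of over 50% in size.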 The method, boiled down: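 Acute toxicity screen in complete culture medium, with 24 hr compound exposure at 37 C. Viability read as cellular ATP via luciferase reaction, with tetraoctylammonium bromide (6.4pM to 92 uM) as positive control.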
Experiment [8] is described as follows: qHTS Assay for Lipid Storage Modulators (AID 1519; calls by dose curve; on activity change, negative = inhibition: on the % scale 0 is the no-effect control and ±100 the full control effect). The following applies: Drosophila S3 cells, BODIPY lipid droplet/cell ratio, laser cytometry, cells loaded with oleic acid. The method, boiled down:
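Cells seeded at 5,000 per well were treated with compounds over a concentration series and loaded with oleic acid (400 uM, as added). Lipid droplet fluorescence (488 nm excitation, 500-530 nm channel) was read by laser-scanning cytometry and normalized to 20 uM Triacsin C.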

The mark [9] stands for this setting: measured here: cell count channel max response.
Setting [10] is: measured here: lipid channel max response.

DNA repair nuclease/redox regulator APEX1 (Homo sapiens), sequence (P27695 whole entry, looked up): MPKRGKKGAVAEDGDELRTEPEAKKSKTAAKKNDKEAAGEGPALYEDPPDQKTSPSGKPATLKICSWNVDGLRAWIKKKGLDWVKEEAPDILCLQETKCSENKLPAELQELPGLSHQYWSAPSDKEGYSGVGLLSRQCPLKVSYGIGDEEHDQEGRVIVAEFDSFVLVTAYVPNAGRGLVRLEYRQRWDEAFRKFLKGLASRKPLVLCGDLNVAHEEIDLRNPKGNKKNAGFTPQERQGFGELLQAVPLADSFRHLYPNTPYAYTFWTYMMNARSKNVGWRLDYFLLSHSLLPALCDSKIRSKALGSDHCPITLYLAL
Alpha-galactosidase A (Homo sapiens), sequence (P06280 whole entry, looked up): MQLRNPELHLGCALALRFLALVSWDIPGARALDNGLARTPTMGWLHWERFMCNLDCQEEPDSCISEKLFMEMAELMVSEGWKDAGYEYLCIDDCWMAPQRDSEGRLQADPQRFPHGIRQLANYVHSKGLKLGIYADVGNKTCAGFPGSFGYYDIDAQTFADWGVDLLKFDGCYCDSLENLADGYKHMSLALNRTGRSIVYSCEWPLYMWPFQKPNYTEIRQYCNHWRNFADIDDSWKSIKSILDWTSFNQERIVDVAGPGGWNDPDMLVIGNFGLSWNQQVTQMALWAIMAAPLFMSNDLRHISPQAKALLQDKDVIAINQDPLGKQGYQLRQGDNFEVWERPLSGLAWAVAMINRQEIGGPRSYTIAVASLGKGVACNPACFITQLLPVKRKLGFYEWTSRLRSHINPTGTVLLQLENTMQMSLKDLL

Turning to `CC1=C(CC(=O)O)c2cc(F)ccc2/C1=C\c1ccc(S(C)(=O)=O)cc1`, the call in experiment [1], in experiment [2] and in experiment [3] was inactive. Also, the Potency result in experiment [4], in experiment [5] and in experiment [6] was “inactive” each time.
On to `CC(CN(C)C)CN1c2ccccc2CCc2ccccc21` (configuration not stated), for which the compound was called inactive in experiment [3]. Further, the Potency entry in experiment [4] and in experiment [5] was “inactive” throughout.
As for `COC(=O)C1=C(C)NC(C)=C(C(=O)OC)C1c1ccccc1[N+](=O)[O-]`, the Potency result in experiment [7], in experiment [4], in experiment [5] and in experiment [6] was “inactive” throughout. Also, the compound was classed as inactive in experiment [1], in experiment [2] and in experiment [3].
For the compound `COc1ccc2c(c1)C(=O)N(CCc1ccc(S(=O)(=O)NC(=O)NC3CCCCC3)cc1)C(=O)C2(C)C`, the activity change, negative = inhibition in experiment [8] (at 25.7 µM (top of the series)) is -1.13% (inactive). The max response in experiment [8] (setting [9]) is -22.2%; in experiment [8] (setting [10]), -23.3%.
As to `CC(C)(C(=O)O)c1ccc(C(O)CCCN2CCC(C(O)(c3ccccc3)c3ccccc3)CC2)cc1` (configuration not stated), the call in experiment [3] was inactive. For the same compound, the Potency entry in experiment [5] and in experiment [6] was “inactive” in each case.
As for `CC(CN1c2ccccc2Sc2ccccc21)N(C)C` (configuration not stated), in experiment [3], the outcome was inactive. In experiment [8] (at 57.5 µM (top of the series)), the activity change, negative = inhibition is 7.97% (inactive) and 1.76% (inactive). The max response was 24.2% and 6.53% in experiment [8] (setting [9]); 44.6% and 8.19% in experiment [8] (setting [10]). Moreover, the Potency result in experiment [4], in experiment [5] and in experiment [6] was “inactive” in each case.
For `CN(C)CCN(Cc1ccccc1)c1ccccn1`, the activity change, negative = inhibition in experiment [8] (at 57.5 µM (top of the series)) is 1.48% (inactive). Also, the max response was 12.3% in experiment [8] (setting [9]) and 16.2% in experiment [8] (setting [10]).
Consider `CCCCN1CCCC[C@H]1C(=O)Nc1c(C)cccc1C`, for which the activity change, negative = inhibition in experiment [8] (at 25.7 µM (top of the series)) was -1.47% (inactive). Besides, the max response in experiment [8] (setting [9]) turned out to be 8.59%; in experiment [8] (setting [10]), 9.64%.
In the case of `CCCCCCCCCCCCCCCC(=O)NCCO`, the compound was classed as inactive in experiment [1], in experiment [2] and in experiment [3]. In addition, the Potency result in experiment [4], in experiment [5] and in experiment [6] was “inactive” in each case.
As for `OCc1cc(C(O)CNCCCCCCOCCCCc2ccccc2)ccc1O` (configuration not stated), the call in experiment [1], in experiment [2] and in experiment [3] was inactive. Also, the activity change, negative = inhibition in experiment [8] (at 57.5 µM (top of the series)) was -1.85% (inactive). Moreover, the values for the max response in experiment [8] (setting [9]) and in experiment [8] (setting [10]) were 12.8% and 10.1%, respectively. Also, the Potency entry in experiment [4], in experiment [5] and in experiment [6] was “inactive” in each case.
Take `CCN(CC)CCNC(=O)c1cc(Cl)c(N)cc1OC`: the result in experiment [1], in experiment [2] and in experiment [3] was inactive. The activity change, negative = inhibition was -0.223% (inactive) in experiment [8] (at 25.7 µM (top of the series)) and 6.86% (inactive) in experiment [8] (at 57.5 µM (top of the series)). Also, the max response in experiment [8] (setting [9]) was -7.61% and 4.16%; in experiment [8] (setting [10]) it was -6.48% and 12.9%. Also, the Potency result in experiment [4], in experiment [5] and in experiment [6] was “inactive” in each case.
As to `C[C@H](N)[C@H](O)c1cccc(O)c1`, the activity change, negative = inhibition in experiment [8] (at 25.7 µM (top of the series)) was -0.37% (inactive). Further, the max response in experiment [8] (setting [9]) was found to be 15.1%; in experiment [8] (setting [10]) it was 15%.
Take `O=C1N=C(O)CN1/N=C/c1ccc(-c2ccc([N+](=O)[O-])cc2)o1`: the call in experiment [3] was inactive. The Potency entry in experiment [4] and in experiment [6] was “inactive” each time.
With `CN1CCOC(c2ccccc2)c2ccccc2C1` (configuration not stated), in experiment [8] (at 57.5 µM (top of the series)), the activity change, negative = inhibition was 6.92% (inactive). In addition, the max response in experiment [8] (setting [9]) was found to be 13.7%; in experiment [8] (setting [10]), 26.3%.
For the compound `OCCN1CCN(CCCN2c3ccccc3Sc3ccc(Cl)cc32)CC1`, the call in experiment [1] and in experiment [2] was inactive. Besides, the activity change, negative = inhibition in experiment [8] (at 25.7 µM (top of the series)) is -1.31% (inactive); in experiment [8] (at 57.5 µM (top of the series)), 2.76% (inactive). Further, the max response is -14.4% and -12.4% in experiment [8] (setting [9]); -12.9% and -6.81% in experiment [8] (setting [10]). Besides, the Potency result in experiment [4] and in experiment [5] was “inactive” in each case.
